# About 2,000 (36%) of roughly 5,500 compounds were called active. About 18% were inconclusive and are not listed. The list shows a part of the results. A number with no mark means an inactive call. Cut-off read from the data, not from the text of the source: active = normalized growth mostly below about 0.91 (no sharp cut-off); inconclusive = no clear call, values can overlap the other calls; inactive = mostly above about 0.92.
# Test: chemical genetic growth profiling, strain panel (AID 1159580);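 note: tested at 20 µM; growth read once vehicle control cultures reached saturation at 30 °C; 1 = growth at the plate median or of vehicle wells; lower values mean less growth of the strain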
# Details: growth OD
structure (smiles),measurement,setting,value
Cc1cc(CC(=O)O)n(C)c1C(=O)c1ccc(Cl)cc1,normalized growth,"S. cerevisiae deletion strains, locus YJR075W, strain HOC1, hits give low values",1
same,normalized growth,"S. cerevisiae deletion strains, locus YKL009W, strain mrt4, hits give low values",0.962
same,normalized growth,"S. cerevisiae deletion strains, locus YKL068W, hits give low values",1
same,normalized growth,"S. cerevisiae deletion strains, locus YKL085W, strain MDH1 (second series), hits give low values",0.994
same,normalized growth,"S. cerevisiae deletion strains, locus YKL085W, strain MDH1, hits give low values",0.994
same,normalized growth,"S. cerevisiae deletion strains, locus YKL160W, strain elf1, hits give low values",1.05
same,normalized growth,"S. cerevisiae deletion strains, locus YKL190W, strain CNB1, hits give low values",1.01
same,normalized growth,"S. cerevisiae deletion strains, locus YKR001C, strain vps1, hits give low values",1.03
same,normalized growth,"S. cerevisiae deletion strains, locus YKR026C, strain gcn3, hits give low values",1.03
same,normalized growth,"S. cerevisiae deletion strains, locus YKR091W, strain srl3, hits give low values",1.02
same,normalized growth,"S. cerevisiae deletion strains, locus YLL001W, strain dnm1, hits give low values",1
same,normalized growth,"S. cerevisiae deletion strains, locus YLL026W, hits give low values",1.05
same,normalized growth,"S. cerevisiae deletion strains, locus YLL041C, strain sdh2, hits give low values",1.02
same,normalized growth,"S. cerevisiae deletion strains, locus YLR027C, strain aat2, hits give low values",1.03
same,normalized growth,"S. cerevisiae deletion strains, locus YLR039C, strain RIC1, hits give low values",1
same,normalized growth,"S. cerevisiae deletion strains, locus YLR058C, strain SHM2, hits give low values",0.996
same,normalized growth,"S. cerevisiae deletion strains, locus YLR102C, strain apc9, hits give low values",1.01
same,normalized growth,"S. cerevisiae deletion strains, locus YLR113W, strain HOG1, hits give low values",1.01
same,normalized growth,"S. cerevisiae deletion strains, locus YLR221C, strain rsa3, hits give low values",1.01
same,normalized growth,"S. cerevisiae deletion strains, locus YLR258W, strain gsy2, hits give low values",1.04
same,normalized growth,"S. cerevisiae deletion strains, locus YLR262C, strain YPT6 (second series), hits give low values",1.01
same,normalized growth,"S. cerevisiae deletion strains, locus YLR262C, strain YPT6, hits give low values",1.01
same,normalized growth,"S. cerevisiae deletion strains, locus YLR268W, strain sec22, hits give low values",0.997
same,normalized growth,"S. cerevisiae deletion strains, locus YLR320W, strain mms22, hits give low values",0.994
same,normalized growth,"S. cerevisiae deletion strains, locus YLR330W, strain CHS5, hits give low values",0.992
same,normalized growth,"S. cerevisiae deletion strains, locus YLR342W, strain FKS1 (second series), hits give low values",0.937
same,normalized growth,"S. cerevisiae deletion strains, locus YLR342W, strain FKS1, hits give low values",1.01
same,normalized growth,"S. cerevisiae deletion strains, locus YLR357W, strain rsc2, hits give low values",0.995
same,normalized growth,"S. cerevisiae deletion strains, locus YLR370C, strain arc18, hits give low values",1.04
same,normalized growth,"S. cerevisiae deletion strains, locus YLR371W, strain rom2, hits give low values",1.02
same,normalized growth,"S. cerevisiae deletion strains, locus YLR384C, strain iki3, hits give low values",1.04
same,normalized growth,"S. cerevisiae deletion strains, locus YLR418C, strain cdc73, hits give low values",0.99
same,normalized growth,"S. cerevisiae deletion strains, locus YML016C, strain PPZ1, hits give low values",0.994
same,normalized growth,"S. cerevisiae deletion strains, locus YML032C, strain rad52, hits give low values",1.02
same,normalized growth,"S. cerevisiae deletion strains, locus YML120C, strain ndi1, hits give low values",1.02
same,normalized growth,"S. cerevisiae deletion strains, locus YML124C, strain tub3, hits give low values",1.01
same,normalized growth,"S. cerevisiae deletion strains, locus YMR058W, strain fet3, hits give low values",1.03
same,normalized growth,"S. cerevisiae deletion strains, locus YMR078C, strain ctf18, hits give low values",1.01
same,normalized growth,"S. cerevisiae deletion strains, locus YMR125W, strain sto1, hits give low values",1.03
same,normalized growth,"S. cerevisiae deletion strains, locus YMR129W, hits give low values",1.02
same,normalized growth,"S. cerevisiae deletion strains, locus YMR205C, strain PFK2, hits give low values",1.02
same,normalized growth,"S. cerevisiae deletion strains, locus YMR223W, strain ubp8, hits give low values",0.994
same,normalized growth,"S. cerevisiae deletion strains, locus YMR231W, strain pep5, hits give low values",1.03
same,normalized growth,"S. cerevisiae deletion strains, locus YMR263W, strain SAP30, hits give low values",0.993
same,normalized growth,"S. cerevisiae deletion strains, locus YMR307W, strain GAS1, hits give low values",0.947
same,normalized growth,"S. cerevisiae deletion strains, locus YNL067W, strain RPL9B, hits give low values",0.997
same,normalized growth,"S. cerevisiae deletion strains, locus YNL071W, strain lat1, hits give low values",1.02
same,normalized growth,"S. cerevisiae deletion strains, locus YNL128W, strain TEP1, hits give low values",1.01
same,normalized growth,"S. cerevisiae deletion strains, locus YNL153C, strain GIM3, hits give low values",0.991
same,normalized growth,"S. cerevisiae deletion strains, locus YNL183C, strain NPR1, hits give low values",0.963
same,normalized growth,"S. cerevisiae deletion strains, locus YNL209W, strain ssb2, hits give low values",1.05
same,normalized growth,"S. cerevisiae deletion strains, locus YNL233W, strain BNI4, hits give low values",0.993
same,normalized growth,"S. cerevisiae deletion strains, locus YNL248C, strain rpa49, hits give low values",1.02
same,normalized growth,"S. cerevisiae deletion strains, locus YNL250W, strain rad50, hits give low values",1.01
same,normalized growth,"S. cerevisiae deletion strains, locus YNL271C, strain bni1, hits give low values",1.01
same,normalized growth,"S. cerevisiae deletion strains, locus YNL298W, strain CLA4, hits give low values",0.998
same,normalized growth,"S. cerevisiae deletion strains, locus YNL307C, strain MCK1, hits give low values",0.901 (active)
same,normalized growth,"S. cerevisiae deletion strains, locus YNL322C, strain KRE1 (second series), hits give low values",1.02
same,normalized growth,"S. cerevisiae deletion strains, locus YNL322C, strain KRE1, hits give low values",1.01
same,normalized growth,"S. cerevisiae deletion strains, locus YNR049C, strain mso1, hits give low values",1.02
same,normalized growth,"S. cerevisiae deletion strains, locus YNR052C, strain pop2, hits give low values",1.01
same,normalized growth,"S. cerevisiae deletion strains, locus YOL006C, strain TOP1, hits give low values",0.895
same,normalized growth,"S. cerevisiae deletion strains, locus YOL012C, strain htz1",1.55
same,normalized growth,"S. cerevisiae deletion strains, locus YOL147C, strain pex11, hits give low values",1.02
same,normalized growth,"S. cerevisiae deletion strains, locus YOR001W, strain rrp6, hits give low values",1.01
same,normalized growth,"S. cerevisiae deletion strains, locus YOR061W, strain CKA2, hits give low values",1.01
same,normalized growth,"S. cerevisiae deletion strains, locus YOR069W, strain VPS5, hits give low values",1
same,normalized growth,"S. cerevisiae deletion strains, locus YOR070C, strain gyp1, hits give low values",1.02
same,normalized growth,"S. cerevisiae deletion strains, locus YOR080W, strain dia2, hits give low values",1.03
same,normalized growth,"S. cerevisiae deletion strains, locus YOR083W, strain WHI5, hits give low values",1.04
same,normalized growth,"S. cerevisiae deletion strains, locus YOR106W, strain vam3, hits give low values",1.05
same,normalized growth,"S. cerevisiae deletion strains, locus YOR136W, strain idh2, hits give low values",1.02
same,normalized growth,"S. cerevisiae deletion strains, locus YOR144C, strain elg1, hits give low values",1.01
same,normalized growth,"S. cerevisiae deletion strains, locus YOR184W, strain ser1, hits give low values",0.983
same,normalized growth,"S. cerevisiae deletion strains, locus YOR231W, strain MKK1, hits give low values",1.01
same,normalized growth,"S. cerevisiae deletion strains, locus YOR265W, strain rbl2, hits give low values",1.05
same,normalized growth,"S. cerevisiae deletion strains, locus YOR270C, strain vph1, hits give low values",1.05
same,normalized growth,"S. cerevisiae deletion strains, locus YOR290C, strain snf2, hits give low values",1.06
same,normalized growth,"S. cerevisiae deletion strains, locus YOR316C, strain cot1, hits give low values",1.01
same,normalized growth,"S. cerevisiae deletion strains, locus YPL051W, strain arl3, hits give low values",1.04
same,normalized growth,"S. cerevisiae deletion strains, locus YPL055C, strain LGE1, hits give low values",1
same,normalized growth,"S. cerevisiae deletion strains, locus YPL078C, strain atp4, hits give low values",1.04
same,normalized growth,"S. cerevisiae deletion strains, locus YPL106C, strain sse1, hits give low values",1.04
same,normalized growth,"S. cerevisiae deletion strains, locus YPL240C, strain hsp82, hits give low values",1.03
same,normalized growth,"S. cerevisiae deletion strains, locus YPL241C, strain CIN2, hits give low values",0.996
same,normalized growth,"S. cerevisiae deletion strains, locus YPL256C, strain CLN2, hits give low values",1.02
same,normalized growth,"S. cerevisiae deletion strains, locus YPR119W, strain clb2, hits give low values",1.01
same,normalized growth,"S. cerevisiae deletion strains, locus YPR141C, strain kar3, hits give low values",1.01
same,normalized growth,"S. cerevisiae deletion strains, locus YPR163C, strain tif3, hits give low values",1.01
same,normalized growth,"S. cerevisiae deletion strains, locus YPR167C, strain met16, hits give low values",1
same,normalized growth,"S. cerevisiae deletion strains, strain wtn01, hits give low values",1.01
same,normalized growth,"S. cerevisiae strains, strain wild type, hits give low values",1.01

# Source: PubChem BioAssay AID1159580 (chemical genetic matrix, 2015)
